Results taken from PubChem BioAssay (NCI).
Compounds without any hit were thinned out: in the full panel of roughly 83,000, 20% have a hit.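 Growth was measured after 48 h exposure to one concentration of compound in 96-well plates. Values under 10 count as active.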 Calls of active or inactive are those of the source.

Assays:
Experiment in all cases: NCI-60 one-dose screen, 48 h (100 = growth as untreated, 0 = no growth, -100 = all killed)
Conditions in all cases: 10 µM unless noted
T-47D breast = system: T-47D breast
MDA-MB-435 melanoma = system: MDA-MB-435 melanoma
SW-620 colon = system: SW-620 colon
MCF7 breast = system: MCF7 breast
HCT-116 colon = system: HCT-116 colon
HCC-2998 colon = system: HCC-2998 colon
KM12 colon = system: KM12 colon
MDA-MB-468 breast = system: MDA-MB-468 breast

Measured: growth

CN1CCN(c2ccc(C(=O)/C=C/c3cc(C(F)(F)F)cc(C(F)(F)F)c3)cc2)CC1
active: T-47D breast -68.7% | MDA-MB-435 melanoma -60.8% | SW-620 colon -44.8% | MCF7 breast -82.3% | HCT-116 colon -87.4% | HCC-2998 colon -91% | KM12 colon -56.8% | MDA-MB-468 breast -69.3%

O=C(NNc1nc2cc(C(F)(F)F)ccc2n2cccc12)c1cnccn1
active: T-47D breast -74% | MDA-MB-435 melanoma -56.1% | SW-620 colon -26.4% | MCF7 breast -62.4% | HCT-116 colon -94.6% | HCC-2998 colon -72.2% | KM12 colon -55% | MDA-MB-468 breast -47.7%

O=S(=O)(Nc1cccc(-n2cnc3cc(-c4ccc(O)cc4)ccc32)c1)C1CC1
active: MDA-MB-435 melanoma -21.3% | KM12 colon 6.07% | MDA-MB-468 breast 3.78%
inactive: T-47D breast 27.3% | SW-620 colon 31.1% | MCF7 breast 21.8% | HCT-116 colon 13.4% | HCC-2998 colon 40.8%

Cn1cc(NC(=O)c2cc(NC(=O)c3ccc(/C=C/c4ccccc4)cc3)cn2C)cc1C(=O)NCCCN1CCOCC1
inactive: T-47D breast 46.4%
active: MDA-MB-435 melanoma -73.1% | SW-620 colon -34% | MCF7 breast -84.8% | HCT-116 colon -90.1% | HCC-2998 colon -80.1% | KM12 colon -45.8% | MDA-MB-468 breast -61.3%

C=C1CC[C@@H]2[C@]3(C)COC(c4cn[nH]c4-c4ccccc4)O[C@@H]3CC[C@@]2(C)[C@@H]1C/C=C1/C(=O)OCC1O (stereo partly drawn)
active: MDA-MB-435 melanoma 1.5% | MCF7 breast -28.3% | HCT-116 colon -20.3% | KM12 colon -11.3% | MDA-MB-468 breast -37%
inactive: T-47D breast 19.3% | HCC-2998 colon 16.9%

Cn1nc(C(F)(F)F)cc1-c1cc(Cl)c(COc2ccc(Cl)cc2)c(-c2ccc(Cl)c(C(F)(F)F)c2)c1O
active: MDA-MB-435 melanoma -34.4% | MCF7 breast -14.3% | HCT-116 colon -62.2% | HCC-2998 colon -33.1% | KM12 colon -19.1% | MDA-MB-468 breast -23.9%
inactive: T-47D breast 13.1%

O=C1N/C(=N\c2nccs2)S/C1=C\C=C/c1ccccc1
inactive: T-47D breast 32.7% | MDA-MB-435 melanoma 44.5% | SW-620 colon 41% | MCF7 breast 16.1% | HCT-116 colon 12.1% | HCC-2998 colon 75.7% | MDA-MB-468 breast 44.2%

CCN1CCN(Cc2ccc(C(=O)Nc3cccc(C#Cc4cccc5[nH]nc(N)c45)c3)cc2C(F)(F)F)CC1
active: T-47D breast -67.2% | MDA-MB-435 melanoma -69.1% | SW-620 colon -50.5% | MCF7 breast -84.9% | HCT-116 colon -86.8% | HCC-2998 colon -91.5% | KM12 colon -73.2% | MDA-MB-468 breast -85.5%

Clc1cccc(Cl)c1/C=C/c1cc(/C=C/c2ccc(Br)cc2)c2ccccc2n1
inactive: T-47D breast 81.2% | MDA-MB-435 melanoma 99.9% | MCF7 breast 83.3% | HCT-116 colon 95.8% | HCC-2998 colon 118% | KM12 colon 102% | MDA-MB-468 breast 111%

CC(=O)OC[C@@]1(C)C2CC[C@]3(C)C(CC=C4C5CC(C)(C)CC[C@]5(C(=O)Nc5ccc(Br)cc5)CC[C@]43C)[C@@]2(C)C[C@@H](OC(C)=O)[C@@H]1OC(C)=O (stereo partly drawn)
active: MDA-MB-468 breast 4.65%
inactive: T-47D breast 16.5% | MDA-MB-435 melanoma 47.8% | SW-620 colon 39.9% | MCF7 breast 28.2% | HCT-116 colon 24.6% | HCC-2998 colon 38% | KM12 colon 46.4%

COc1ccc(NC(=O)Cn2c(/C=C/c3cccc([N+](=O)[O-])c3)nc3ccccc3c2=O)cc1
inactive: T-47D breast 69.2% | MDA-MB-435 melanoma 99.8% | SW-620 colon 92.6% | MCF7 breast 46.8% | HCT-116 colon 55.4% | HCC-2998 colon 112% | KM12 colon 77.5% | MDA-MB-468 breast 83.6%

O=C(/C=C/c1cccc(OCc2ccc(F)cc2)c1)c1nc2ccccc2[nH]1
inactive: T-47D breast 22.1% | MDA-MB-435 melanoma 68.8% | HCC-2998 colon 26.6% | KM12 colon 13.6%
active: MCF7 breast 3.5% | HCT-116 colon -24.9% | MDA-MB-468 breast 8.37%

CN1CCN(Cc2ccc(C(=O)Nc3cccc(C#Cc4cccc5[nH]nc(N)c45)c3)cc2C(F)(F)F)CC1
active: T-47D breast -70.4% | MDA-MB-435 melanoma -70.2% | SW-620 colon -38.3% | MCF7 breast -84% | HCT-116 colon -90.4% | HCC-2998 colon -93.6% | KM12 colon -68.8% | MDA-MB-468 breast -89.9%

O=C(/C=C/c1ccc(-c2ccccc2)cc1)c1nc2ccccc2n1Cc1ccc(F)cc1
inactive: T-47D breast 18.3% | MDA-MB-435 melanoma 15.6% | MCF7 breast 14.7% | HCT-116 colon 13.8% | HCC-2998 colon 31.5% | KM12 colon 49.4% | MDA-MB-468 breast 25.8%

COc1ccc(-c2nnc3ccc(N/N=C/c4ccc(O)cc4)nn23)cc1
inactive: T-47D breast 45.4% | MDA-MB-435 melanoma 45.8% | SW-620 colon 67.1% | MCF7 breast 13.2% | HCT-116 colon 27.3% | HCC-2998 colon 14.9% | MDA-MB-468 breast 48.2%

COc1ccc(C(=O)/C=C/c2cc3c(cc2Br)OCO3)cc1S(N)(=O)=O
inactive: MDA-MB-468 breast 23.8%
active: T-47D breast -34.1% | MDA-MB-435 melanoma 5.61% | SW-620 colon -42.7% | MCF7 breast -1.63% | HCT-116 colon -98% | HCC-2998 colon -53.8% | KM12 colon -57.9%

COc1cccc(-c2c(C#N)c(-c3ccc(Cl)cc3)nc3n[nH]c(-c4ccc(Cl)cc4)c23)c1
inactive: MDA-MB-435 melanoma 46% | MCF7 breast 36.2% | HCT-116 colon 20.6% | HCC-2998 colon 56.6% | KM12 colon 32.5% | MDA-MB-468 breast 61%
active: T-47D breast 9.68%

CCOC(=O)C1=C(N)N(c2ccccc2)C2=C(C(=O)CC(C)(C)C2)C1c1ccc([N+](=O)[O-])cc1 (stereo not drawn)
inactive: T-47D breast 91.2% | MDA-MB-435 melanoma 102% | SW-620 colon 96.9% | MCF7 breast 83.8% | HCT-116 colon 83.8% | HCC-2998 colon 100% | KM12 colon 99.5% | MDA-MB-468 breast 96.1%

C(=C\c1cc(/C=C/c2ccccc2)c2ccccc2n1)/c1ccccc1
inactive: T-47D breast 78.3% | MDA-MB-435 melanoma 84.8% | MCF7 breast 37.3% | HCT-116 colon 17.3% | HCC-2998 colon 101% | KM12 colon 95.6% | MDA-MB-468 breast 107%

Cc1cc(C)n(-c2ccc3nnc(-c4ccccc4)n3n2)n1
inactive: T-47D breast 95.5% | MDA-MB-435 melanoma 106% | SW-620 colon 103% | MCF7 breast 89.9% | HCT-116 colon 106% | HCC-2998 colon 103% | KM12 colon 97.4% | MDA-MB-468 breast 97%

COc1c(F)ccc(C(=O)Nc2ccc3nc(NC(=O)C4CCCN(S(=O)(=O)c5ccc(Br)c(F)c5)C4)sc3c2)c1F (stereo not drawn)
inactive: T-47D breast 67.5% | MDA-MB-435 melanoma 92.3% | SW-620 colon 96.5% | HCT-116 colon 62.7% | HCC-2998 colon 109% | KM12 colon 79.2% | MDA-MB-468 breast 92%

Cc1ccc2c(N)c(C(=O)Nc3ccc(OC(F)(F)F)cc3)sc2n1
inactive: T-47D breast 27.3% | MDA-MB-435 melanoma 68.9% | MCF7 breast 39.4% | HCT-116 colon 58.8% | HCC-2998 colon 90.9% | KM12 colon 66.5% | MDA-MB-468 breast 15.9%

CN1CCN(c2ccc3c(c2)nc(NNC(=O)c2ncccn2)c2cccn23)CC1
active: T-47D breast -22.3% | MDA-MB-435 melanoma -45.7% | SW-620 colon -6.01% | MCF7 breast -17.6% | HCT-116 colon 0.844% | HCC-2998 colon -87.7% | MDA-MB-468 breast -42.8%

Nc1cc2ccccc2c(=O)n1NC(=O)c1ccc(I)cc1
inactive: T-47D breast 101% | MDA-MB-435 melanoma 100% | MCF7 breast 93.2% | HCT-116 colon 98% | HCC-2998 colon 114% | KM12 colon 103%

C[C@H]1CN(C(=O)c2ccc3c(NNC(=O)c4ccncn4)nc4cc(F)c(F)cc4n23)CCN1
active: MDA-MB-468 breast 7.53%
inactive: T-47D breast 21.3% | MDA-MB-435 melanoma 37.4% | SW-620 colon 38% | MCF7 breast 17.4% | HCT-116 colon 21.7% | HCC-2998 colon 61.7%

CC(=O)N1CCN(Cc2ccc3c(NNC(=O)c4cnccn4)nc4cc(F)ccc4n23)CC1
inactive: T-47D breast 16.4% | MDA-MB-435 melanoma 37.4% | SW-620 colon 38.8% | MCF7 breast 16.4% | HCT-116 colon 19.5% | HCC-2998 colon 61.3% | KM12 colon 32.6%
active: MDA-MB-468 breast 6.88%
